Data on eleven compounds can be found in PubChem BioAssay (EPA / NIEHS).

Experiment [1] can be described thus: APR_HepG2_CellCycleArrest_24hr: Apredica 24-hour HepG2 Assay for Cell Cycle Arrest (AID 2282905).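 Note: cell cycle arrest scored as ratio of 2N to 4N nuclear DNA content.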 The following applies: imaging, actives raise or lower the signal. Summed up:
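After 24 h exposure at 0.39–200 uM in 0.5% DMSO, fixed cells received Hoechst 33342 staining. Imaging quantified per-nucleus DNA content; gain or loss fitted against DMSO controls.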

A short description of experiment [2]: APR_HepG2_StressKinase_1hr: Apredica 1-hour HepG2 Assay for Stress Kinase (AID 2282906). To be noted: HepG2 stress kinase (phospho-c-Jun) imaging, actives raise or lower the signal. Summed up:
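High-content imaging of phospho-c-Jun immunostaining (with Hoechst nuclear identification) after a 1 h exposure of HepG2 cells to 10 concentrations from 0.39 to 200 uM, final DMSO 0.5%. Fitted bidirectionally against DMSO.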

Experiment [3] in a line: APR_HepG2_NuclearSize_24hr: Apredica 24-hour HepG2 Assay for Nuclear Size (AID 2282907). To be noted: high-content imaging, actives raise or lower the signal. Summed up:
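Nuclear size from Hoechst 33342-stained, formaldehyde-fixed HepG2 nuclei imaged by high-content microscopy, after 24 h dosing at ten concentrations from 0.39 to 200 uM in 0.5% DMSO; gain or loss relative to DMSO baseline.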

Experiment [4] can be described thus: APR_HepG2_CellLoss_24hr: Apredica 24-hour HepG2 Assay for Cell Loss (AID 2282908).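 For AC50: fit in both directions so a hit may be cell loss or gain.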 To be noted: high-content imaging. An outline of the steps:
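Nuclei stained with Hoechst 33342 after formaldehyde fixation (3.7%) were imaged at 20x to count cells. Exposure lasted 24 hr, at ten concentrations from 0.39 to 200 uM in duplicate, with 0.5% v/v DMSO. Fit bidirectional, relative to DMSO.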

Experiment [5] can be described thus: APR_HepG2_MicrotubuleCSK_24hr: Apredica 24-hour HepG2 Assay for Microtubule CSK Stabilty (AID 2282909). To be noted: HepG2 microtubule cytoskeleton imaging, actives raise or lower the signal. Summed up: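 Fixed HepG2 cells were stained for alpha-tubulin and imaged after 24 hr exposure to ten concentrations spanning 0.39–200 uM in 0.5% DMSO. Signal change was fitted in both directions relative to DMSO; taxol was the positive control.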

The nature of experiment [6]: APR_HepG2_MitoticArrest_24hr: Apredica 24-hour HepG2 Assay for Mitotic Arrest (AID 2282910). The following applies: high-content imaging, actives raise or lower the signal. Summed up: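 HepG2, 24 hr dosing, 0.39–200 uM, 0.5% DMSO final. Formaldehyde-fixed, Triton-permeabilised, anti-phospho-histone H3 plus Hoechst. ArrayScan imaging at 20x; bidirectional fit vs DMSO baseline.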

Experiment [7] in a line: APR_HepG2_MitoMembPot_24hr: Apredica 24-hour HepG2 Assay for Mitochondrial Membrane Potential (AID 2282911). To be noted: imaging, actives raise or lower the signal. An outline of the steps: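 HepG2, 24 hr dosing, 10 concentrations 0.39–200 uM, 0.5% DMSO final. Live-cell MitoTracker Red CMXRos 250 nM 30 min, then 3.7% formaldehyde fix. HCS fluorescence imaging, 20x; bidirectional fit vs DMSO baseline.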

Experiment [8] is described as follows: APR_HepG2_p53Act_24hr: Apredica 24-hour HepG2 Assay for p53 Activation (AID 2282913).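 Note: p53 protein immunofluorescence averaged per cell in HepG2 with Hoechst nuclei.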 The following applies: high-content imaging, actives raise or lower the signal. Summed up:
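Read-out: Cy5 immunofluorescence for p53 in fixed, permeabilized HepG2, imaged by HCS with Hoechst-defined nuclei. Dosing was 24 hr at 0.39–200 uM in 0.5% DMSO. Curves were fitted bidirectionally relative to DMSO.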

Experiment [9] in a line: APR_HepG2_CellCycleArrest_72hr: Apredica 72-hour HepG2 Assay for Cell Cycle Arrest (AID 2282914). The following applies: high-content imaging, actives raise or lower the signal. An outline of the steps:
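HepG2, 72 hr exposure, 10-point 0.39–200 uM, duplicate, 0.5% DMSO final. Fix 3.7% formaldehyde 30 min RT, Triton X-100 0.5%, Hoechst 33342 2 ug/mL. ArrayScan 20x, six fields/well; DNA content per nucleus; bidirectional fit vs DMSO.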

The nature of experiment [10]: APR_HepG2_MitoMass_24hr: Apredica 24-hour HepG2 Assay for Mitochondrial Mass (AID 2282912). The following applies: high-content imaging, actives raise or lower the signal. Summed up:
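Endpoint is MitoTracker Red CMXRos (250 nM, 30 min, pre-fixation) intensity from 20x high-content imaging, nuclei located by Hoechst. Human HepG2 cells received ten concentrations from 0.39 to 200 uM in 0.5% DMSO for 24 hr, duplicate wells. Bidirectional fit relative to DMSO.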

“And” between values parts separate entries of the source, which are not always exact repeats. Identical values can stand only once. More than one record can exist for a structure, and the calls need not agree. The source made the active and inactive calls. Rule for the calls: active = hit-call score of the fitted dose curve at least 0.9, where 1 is the maximum; inactive = score below 0.9.

For orientation: AC50 means the concentration giving half of the maximal activity seen.

`CCOCN(C(=O)CCl)c1c(C)cccc1CC`: the half-maximal activity concentration (AC50) is 30.6 µM (active) in experiment [1]; 33.4 µM (active) in experiment [3]; 30.5 µM (active) in experiment [4]; 99.6 µM (active) in experiment [5]; 17.9 µM (active) in [6]; 50.7 µM (active) in [7]. Besides, the AC50 in experiment [8] is 31.9 µM (active); in [9], 29.4 µM (active). Further, in experiment [2], the compound was called inactive.
As for `CN1CSC(=S)N(C)C1`, the compound was classed as inactive in experiment [1], in experiment [3], in experiment [5], in experiment [7] and in [8]. Besides, the AC50 is 40.9 µM (active) in experiment [2], 16.8 µM (active) in [4], 27 µM (active) in [6] and 6.04 µM (active) in experiment [9].
On to `Oc1cc(Cl)ccc1Oc1ccc(Cl)cc1Cl`, for which the AC50 in experiment [1] was 9.18 µM (active) and 20.4 µM (active); in experiment [3], 63.9 µM (active); in experiment [4], 90.7 µM (active) and 70.9 µM (active) and 12.8 µM (active); in [5] it was 98.5 µM (active) and 33.3 µM (active); in [6], 61.6 µM (active) and 63.6 µM (active); in experiment [7], 97.9 µM (active) and 4.39 µM (active). Besides, the AC50 in experiment [10] is 177 µM (active) and 59 µM (active); in [8], 28.4 µM (active); in [9], 18.9 µM (active) and 11.6 µM (active). Besides, the outcome in experiment [1], in experiment [2], in experiment [3], in experiment [5], in [6] and in experiment [7] was inactive. For the same compound, the compound was called inactive in [10], in [8] and in [9].
Consider `CNC(=O)Oc1ccccc1OC(C)C`, for which the call in experiment [1], in experiment [2], in [3], in experiment [4], in [5] and in [6] was inactive. The compound was classed as inactive in experiment [7], in [10], in [8] and in experiment [9].
As to `O=S(=O)(O)C(F)(F)C(F)(F)C(F)(F)C(F)(F)C(F)(F)C(F)(F)C(F)(F)C(F)(F)F`, the result in experiment [1], in experiment [2], in experiment [3], in experiment [5], in experiment [7] and in experiment [10] was inactive. Also, the compound was called inactive in [8] and in [9]. The AC50 is 63.8 µM (active) in [3]; 113 µM (active) in experiment [5]; 106 µM (active) [middle of 5 runs] in experiment [6]; 116 µM (active) [middle of 4 runs] in experiment [10]; 111 µM (active) [middle of 4 runs] in [8].
Consider `C[C@H]1[C@H](c2ccc(Cl)cc2)SC(=O)N1C(=O)NC1CCCCC1`, for which the compound was called inactive in experiment [1], in experiment [2], in experiment [3], in [4], in experiment [5] and in [6]. In addition, the result in experiment [7], in experiment [8] and in [9] was inactive.
On to `CCS(=O)(=O)c1cccnc1S(=O)(=O)NC(=O)Nc1nc(OC)cc(OC)n1`, for which the compound was classed as inactive in [1], in [2], in experiment [3], in experiment [5], in [6] and in experiment [7]. The call in experiment [10], in experiment [8] and in experiment [9] was inactive.
On to `CCOc1nc(NC)nc(NC(=O)NS(=O)(=O)c2ccccc2C(=O)OC)n1`, for which the outcome in experiment [1], in experiment [2], in experiment [3], in experiment [4], in experiment [5] and in experiment [6] was inactive. The compound was called inactive in [7], in [10], in [8] and in [9].
As for `[2H]C1([2H])[n+]2ccccc2-c2cccc[n+]2C1([2H])[2H]`, the outcome in experiment [1], in experiment [2], in experiment [3], in experiment [5], in experiment [6] and in experiment [7] was inactive. Moreover, the call in [10] and in experiment [8] was inactive. Further, in experiment [9], the half-maximal activity concentration (AC50) was 75.1 µM (active).
For the compound `CC1(C)C(C=C(Cl)Cl)C1C(=O)OC(C#N)c1ccc(F)c(Oc2ccccc2)c1` (centres undefined), the compound was classed as inactive in experiment [1], in experiment [2], in experiment [3], in experiment [5], in experiment [6] and in experiment [7]. Also, the compound was classed as inactive in [10], in experiment [8] and in [9].
For the compound `O=C1c2ccccc2C(=O)N1SC(Cl)(Cl)Cl`, the outcome in [1], in experiment [2], in experiment [3], in [5], in experiment [6] and in experiment [7] was inactive. In addition, the compound was called inactive in experiment [10], in [8] and in [9].
